In PubChem BioAssay AID1508621 (National Center for Advancing Translational Sciences (NCATS), 2021):
Inconclusive results are not listed. Activity calls are given as the source filed them. The call rests on the fitted dose curve; in most records, active means well fitted inhibition curve with a large enough effect; inconclusive means small, poorly fitted or top-dose-only effect; inactive means no such curve, though single readings can be large or run the other way.

Assay: Confirmatory qHTS for Identification of Small Molecule Inhibitors of Huntingtin Promoter Activity; further: nearly all actives have a fitted effect of over 65% in size;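 on activity change, negative = inhibition: 0% = vehicle control and -100% = zero luminescence signal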
Conditions: HEK293 HTT promoter firefly luciferase reporter, 24 h; series mostly up to 57.5 µM; activity change, negative = inhibition: at the top concentration
How it was run: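 HEK293 luciferase reporter cells, 2,500/well, cultured 24 h, then exposed to compounds at up to 57.5 uM final for 24 h at 37C. Firefly luciferase luminescence read; normalized to vehicle (0%) and zero RLU (-100%).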
Potency means the concentration at half of the fitted maximal effect.

Activity change, negative = inhibition, inactive:
COc1ccc(Cn2c(CO)cnc2SCc2ccc(F)cc2)cc1 -8.93%
O=C(NCc1cccs1)c1ccc(Cn2c(SCc3ccc(F)cc3)nc3cccnc32)cc1 -22.4%
COc1ccc(C(=O)Nc2cccc(-c3cn4ccsc4n3)c2)c(OC)c1 10.7%
O=C(Cn1c(=O)oc2cc(S(=O)(=O)N3CCCCC3)ccc21)NCc1ccc(Cl)cc1 -22.9%
CC(C)c1ccc(C2=CC(c3cccc(Cl)c3)n3c(nc4ccccc43)N2)cc1 (configuration not stated) -47.6%
COc1cc(C[C@@H](CO)[C@H](CO)Cc2ccc(O)c(OC)c2)ccc1O -8.64%

Potency, active:
COc1cc2nc(N3CCCN(C)CC3)nc(NC3CCN(Cc4ccccc4)CC3)c2cc1OC 26.9 µM
